Potency and outcome data for 7 compounds are collected here from PubChem BioAssay (Tox21).

Values without a mark were called inactive. Records with an inconclusive call do not appear. Active and inactive are the calls of the source. Unless noted, the call rests on the fitted dose curve.

Assay [1] is described as follows: qHTS assay to identify small molecule agonists of the sonic hedgehog signaling (Shh) pathway (AID 1259368).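 Further: NIH/3T3-derived 3T3Gli1-Luc cells carrying a stable Gli1-driven firefly luciferase reporter; series mostly up to about 92 µM; nearly all actives have a fitted effect of over 15% in size.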 The method, boiled down:
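3T3Gli1-Luc (NIH/3T3 clone, stable Gli1-Luc); 4 hr pre-incubation, then cpd in DMSO 24 hr, 37 C/5% CO2; luciferase reagent 30 min RT; luminescence.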
(In general: In qHTS, concentration-response curves come from the screen itself.)

Assay [2] can be described thus: qHTS assay to identify small molecule antagonists of the sonic hedgehog signaling (Shh) pathway (AID 1259369). Further: nearly all actives have a fitted effect of over 45% in size. Further: potency means the concentration at half of the fitted maximal effect. The method, boiled down:
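3T3Gli1-Luc, conditioned-medium-stimulated, 24hr cpd, 37C/5% CO2; Gli1-driven firefly Luc luminescence after 30min RT with luciferase reagent. Cells plated 4hr before cpd.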

In assay [3] the target is Estrogen receptor beta (Homo sapiens) (UniProt Q92731). The assay is described as follows: qHTS assay to identify small molecule agonists of the estrogen receptor beta (ER-beta) signaling pathway (AID 1259377; active means well fitted activation curve with a large enough effect in the signal ratio in the repeat runs, not every such curve was filed as active; the % refers to the signal ratio). In short, it runs like this:
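Read-out: beta-lactamase FRET fluorescence. Cell line: ER-beta-UAS-bla HEK293T in 2% charcoal-stripped FBS. Exposure: 16 hr at 37C. Substrate step: 2 h at room temperature.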

Assay [4] shares this target. The assay is described as follows: qHTS assay to identify small molecule antagonists of the estrogen receptor beta (ER-beta) signaling pathway (AID 1259378; active means well fitted inhibition curve with a large enough effect in the signal ratio in the repeat runs, not every such curve was filed as active; the % refers to the signal ratio). In short, it runs like this:
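ER-beta-UAS-bla HEK293T cells in 2% charcoal-stripped FBS medium treated with compound plus 1nM final 17-beta-estradiol for 16 hr at 37C. Beta-lactamase reporter read by FRET substrate fluorescence after 2 hours at room temperature.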

Assay [5] can be described thus: qHTS assay to identify small molecule agonists of the androgen receptor (AR) signaling pathway in the presence of an antagonist - cell viability counter screen (AID 1259379; active means well fitted curve in the direction sought with a large enough effect in the repeat runs; an effect the other way counts as inactive or inconclusive; further: nearly all actives have a fitted effect of over 25% in size; further: potency means the concentration at half of the fitted maximal effect). In short, it runs like this: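 Cells: MDA-kb2 (MMTV-luc, AR and GR elements), 3,000/well, 5 hr settle. Added: nilutamide 3.0uM final, then compounds (15 conc.). Incubation: 16 hr, 37C, no CO2. Read-out: CellTiter-Fluor, 1 hr, fluorescence.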

A short description of assay [6]: qHTS assay to identify small molecule agonists of the estrogen receptor beta (ER-beta) signaling pathway - cell viability counter screen (AID 1259380; active means well fitted curve in the direction sought with a large enough effect in the repeat runs; an effect the other way counts as inactive or inconclusive; further: nearly all actives have a fitted effect of over 30% in size). The method, boiled down: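 HEK293T ER-beta-UAS-bla; 2% CS-FBS; 6 hr pre-plate, 16 hr cpd at 37C/5% CO2; LiveBLAzer read first, then CellTiter-Glo 30 min RT, luminescence.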
The nature of assay [7]: qHTS assay to identify small molecule agonists or antagonists of the thyroid stimulating hormone receptor (TSHR) signaling pathway - wild type cell line counter screen (AID 1259384). The method, boiled down: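 Wild-type Hek293 cells, 800/well, 18 h at 37C, then compound with Ro20-1724 for 30 min RT. cAMP by HTRF (cAMP-d2/anti-cAMP cryptate), 1 h RT, fluorescence read. 15 concentrations, triplicates.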

The nature of assay [8]: qHTS assay to identify small molecule agonists of the estrogen receptor alpha (ER-alpha) signaling pathway in the presence of an antagonist - cell viability counter screen (AID 1259386; active means well fitted curve in the direction sought with a large enough effect in the repeat runs; an effect the other way counts as inactive or inconclusive;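 further: cells exposed to compounds for 22 h at 37 °C before the viability read; nearly all actives have a fitted effect of over 30% in size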; further: potency means the concentration at half of the fitted maximal effect). In short, it runs like this: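 VM7Luc4E2, stripped-serum pre-culture 5 d; 24hr plating; +ICI-182,780 10.0nM final; cpds 15 conc, 22hr, 37C/5% CO2; CellTiter-Fluor added at 21hr, fluorescence 1hr later.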

Assay [9] concerns the target Progesterone receptor (Homo sapiens) (UniProt P06401). The assay is described as follows: qHTS assay to identify small molecule agonists of the progesterone receptor (PR) signaling pathway (AID 1346784). Further: nearly all actives have a fitted effect of over 30% in size. In short, it runs like this: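 Compounds were tested for PR agonism in HEK 293T cells bearing a beta-lactamase gene under UAS control. Treatment lasted 16 hr at 37C; signal came from fluorescence of a FRET substrate.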

The nature of assay [10]: qHTS assay to identify small molecule antagonists of the progesterone receptor (PR) signaling pathway - cell viability counter screen (AID 1346798; active means well fitted curve in the direction sought with a large enough effect in the repeat runs; an effect the other way counts as inactive or inconclusive; further: series mostly up to about 92 µM; nearly all actives have a fitted effect of over 50% in size). In short, it runs like this: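 Following a 4 hr attachment, PR-UAS-bla HEK293T cells in charcoal-stripped FBS medium were exposed to compounds with R5020 for 16 hr; CellTiter-Glo was added and luminescence read after 30 min at room temperature.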

Assay [11] is described as follows: qHTS assay to identify small molecule agonists of the progesterone receptor (PR) signaling pathway - cell viability counter screen (AID 1346799). Further: nearly all actives have a fitted effect of over 45% in size. Further: potency means the concentration at half of the fitted maximal effect. In short, it runs like this: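 Here, 3,000 PR-UAS-bla HEK293T cells per well were treated with compounds for 16 hr after a 6 hr preincubation at 37C and 5% CO2; cell viability is the CellTiter-Glo luminescence signal.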

Assay [12] in a line: qHTS assay to identify small molecule agonists of the TGF-beta/Smad signaling pathway - cell viability counter screen (AID 1346829; active means well fitted curve in the direction sought with a large enough effect in the repeat runs; an effect the other way counts as inactive or inconclusive; further: top concentration of the series differs between compounds; nearly all actives have a fitted effect of over 45% in size). In short, it runs like this:
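Same-well cytotoxicity: CellTiter-Glo added after the 2 hr room-temperature beta-lactamase substrate step, luminescence measured 30 min later; cells had 5 hr of compound at 37 C.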

Assay [13] is described as follows: qHTS assay to identify small molecule agonists of the TGF-beta/Smad signaling pathway (AID 1346859; active means well fitted activation curve with a large enough effect in the signal ratio in the repeat runs, not every such curve was filed as active; the % refers to the signal ratio; further: series mostly up to about 77 µM). In short, it runs like this:
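Each well held 4,000 SBE-bla HEK 293T cells incubated overnight before compound addition; 5 hr later the cleavable FRET substrate went on for 2 hr at room temperature, and fluorescence was read at two emissions.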

Assay [14] deals with Estrogen receptor (Homo sapiens) (UniProt P03372). The assay is described as follows: qHTS assay to identify small molecule agonists of the estrogen receptor alpha (ER-alpha) signaling pathway in the presence of an antagonist (AID 1259383). Further: top concentration of the series differs between compounds; nearly all actives have a fitted effect of over 15% in size. The method, boiled down: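 VM7Luc4E2, endog. ER-alpha + 4×ERE-luc; charcoal-stripped FBS, phenol red-free, 5 d; 24hr plating; +10.0nM ICI-182,780 (final); cpds 15 conc, 22hr, 37C/5% CO2; ONE-Glo luminescence.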

In assay [15] the target is Progesterone receptor (Homo sapiens) (UniProt P06401). The assay is described as follows: qHTS assay to identify small molecule antagonists of the progesterone receptor (PR) signaling pathway (AID 1346795; active means well fitted inhibition curve with a large enough effect in the signal ratio in the repeat runs, not every such curve was filed as active; the % refers to the signal ratio). The method, boiled down:
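In HEK293T cells bearing the PR-UAS-bla reporter, compound effects on promegestone-driven (1 nM) beta-lactamase expression are assessed after 16 hr using a fluorescent FRET substrate incubated 2 hr at room temperature.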

Assay [16] concerns the target Thyrotropin-releasing hormone receptor (Homo sapiens) (UniProt P34981). As to the kind of experiment: qHTS assay to identify small molecule antagonists of the thyrotropin-releasing hormone receptor (TRHR) signaling pathway (AID 1346877; active means well fitted inhibition curve with a large enough effect in the repeat runs, not every such curve was filed as active; further: series mostly up to about 51 µM). The method, boiled down:
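Intracellular calcium fluorescence, read kinetically every second over 3 min, reports TRH-evoked signalling in HEK293 cells carrying TRHR. Test compounds were added 5 min ahead of a 1 nM TRH challenge.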

The nature of assay [17]: qHTS assay to identify small molecule antagonists of the estrogen receptor beta (ER-beta) signaling pathway - cell viability counter screen (AID 1259382; active means well fitted curve in the direction sought with a large enough effect in the repeat runs; an effect the other way counts as inactive or inconclusive; further: series mostly up to about 92 µM; nearly all actives have a fitted effect of over 55% in size). The method, boiled down:
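Cells: ER-beta-UAS-bla HEK293T, 2,000/well, 2% CS-FBS, 6 hr settle. Cpd + E2 (1nM final), 16 hr, 37C/5% CO2. Bla FRET substrate 2 hr RT, then CellTiter-Glo 30 min RT, luminescence.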

Assay [18] deals with Thyrotropin receptor (Homo sapiens) (UniProt P16473). The assay is described as follows: qHTS assay to identify small molecule antagonists of the thyroid stimulating hormone receptor (TSHR) signaling pathway (AID 1259385). Further: nearly all actives have a fitted effect of over 20% in size. The method, boiled down: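 TSHR-HEK293 cells (800/well) plated 18 h, then compounds with Ro20-1724 and TSH at 1.5 ng/mL final, 30 min at room temperature. cAMP quantified by HTRF (cAMP-d2/anti-cAMP-cryptate, 1 h); 15 concentrations in triplicate.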

The nature of assay [19]: qHTS assay to identify small molecule antagonists of the TGF-beta/Smad signaling pathway - cell viability counter screen (AID 1346824; active means well fitted curve in the direction sought with a large enough effect in the repeat runs; an effect the other way counts as inactive or inconclusive; further: nearly all actives have a fitted effect of over 50% in size). In short, it runs like this:
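SBE-bla HEK 293T cells, incubated overnight, then compound plus 0.25 ng/mL TGF-beta1 (stock added) for 5 hr at 37 C. Viability was read in the same wells by CellTiter-Glo luminescence after 30 min at room temperature.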

Assay [20] addresses Androgen receptor (Homo sapiens) (UniProt P10275). As to the kind of experiment: qHTS assay to identify small molecule agonists of the androgen receptor (AR) signaling pathway in the presence of an antagonist (AID 1259381). Further: nearly all actives have a fitted effect of over 15% in size. In short, it runs like this: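 MDA-kb2 cells, 3,000/well, rested 5hr at 37C/0% CO2 → nilutamide 3.0uM final or buffer → compounds, 15 conc. → 16hr at 37C → ONE-Glo, 30min RT → luminescence.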

Sequence of Estrogen receptor beta (Homo sapiens) (Q92731 whole entry, looked up): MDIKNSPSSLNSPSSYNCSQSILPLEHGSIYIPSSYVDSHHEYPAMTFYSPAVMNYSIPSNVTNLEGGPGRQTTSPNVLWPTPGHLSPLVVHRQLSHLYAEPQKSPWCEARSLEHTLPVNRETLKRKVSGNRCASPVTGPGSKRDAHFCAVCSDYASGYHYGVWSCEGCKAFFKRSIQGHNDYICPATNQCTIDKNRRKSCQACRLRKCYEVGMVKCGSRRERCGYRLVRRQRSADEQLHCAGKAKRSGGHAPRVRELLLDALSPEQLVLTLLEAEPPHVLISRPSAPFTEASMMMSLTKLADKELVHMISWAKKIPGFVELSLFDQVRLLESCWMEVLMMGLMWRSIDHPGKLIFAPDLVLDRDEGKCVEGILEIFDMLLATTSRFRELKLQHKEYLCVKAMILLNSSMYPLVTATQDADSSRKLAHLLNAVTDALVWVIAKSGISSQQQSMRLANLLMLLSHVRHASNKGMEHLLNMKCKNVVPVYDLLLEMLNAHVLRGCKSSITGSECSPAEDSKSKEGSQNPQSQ
Sequence of Estrogen receptor (Homo sapiens) (P03372 whole entry, looked up): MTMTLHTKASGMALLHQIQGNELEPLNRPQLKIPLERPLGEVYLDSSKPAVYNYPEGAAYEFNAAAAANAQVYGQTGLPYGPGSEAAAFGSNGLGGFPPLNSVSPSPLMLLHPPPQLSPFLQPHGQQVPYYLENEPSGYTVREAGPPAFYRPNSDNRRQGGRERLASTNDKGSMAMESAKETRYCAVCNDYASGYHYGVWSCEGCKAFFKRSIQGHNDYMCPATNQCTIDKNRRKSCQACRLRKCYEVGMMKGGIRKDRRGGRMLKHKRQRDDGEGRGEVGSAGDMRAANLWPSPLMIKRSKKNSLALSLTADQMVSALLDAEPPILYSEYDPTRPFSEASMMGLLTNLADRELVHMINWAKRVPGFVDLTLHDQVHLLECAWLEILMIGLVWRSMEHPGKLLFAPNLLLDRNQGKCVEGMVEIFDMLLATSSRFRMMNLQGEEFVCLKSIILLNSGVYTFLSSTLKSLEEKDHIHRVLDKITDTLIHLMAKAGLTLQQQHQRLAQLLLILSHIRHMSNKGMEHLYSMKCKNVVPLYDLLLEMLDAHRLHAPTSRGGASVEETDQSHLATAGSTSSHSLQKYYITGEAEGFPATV
Sequence of Thyrotropin receptor (Homo sapiens) (P16473 whole entry, looked up): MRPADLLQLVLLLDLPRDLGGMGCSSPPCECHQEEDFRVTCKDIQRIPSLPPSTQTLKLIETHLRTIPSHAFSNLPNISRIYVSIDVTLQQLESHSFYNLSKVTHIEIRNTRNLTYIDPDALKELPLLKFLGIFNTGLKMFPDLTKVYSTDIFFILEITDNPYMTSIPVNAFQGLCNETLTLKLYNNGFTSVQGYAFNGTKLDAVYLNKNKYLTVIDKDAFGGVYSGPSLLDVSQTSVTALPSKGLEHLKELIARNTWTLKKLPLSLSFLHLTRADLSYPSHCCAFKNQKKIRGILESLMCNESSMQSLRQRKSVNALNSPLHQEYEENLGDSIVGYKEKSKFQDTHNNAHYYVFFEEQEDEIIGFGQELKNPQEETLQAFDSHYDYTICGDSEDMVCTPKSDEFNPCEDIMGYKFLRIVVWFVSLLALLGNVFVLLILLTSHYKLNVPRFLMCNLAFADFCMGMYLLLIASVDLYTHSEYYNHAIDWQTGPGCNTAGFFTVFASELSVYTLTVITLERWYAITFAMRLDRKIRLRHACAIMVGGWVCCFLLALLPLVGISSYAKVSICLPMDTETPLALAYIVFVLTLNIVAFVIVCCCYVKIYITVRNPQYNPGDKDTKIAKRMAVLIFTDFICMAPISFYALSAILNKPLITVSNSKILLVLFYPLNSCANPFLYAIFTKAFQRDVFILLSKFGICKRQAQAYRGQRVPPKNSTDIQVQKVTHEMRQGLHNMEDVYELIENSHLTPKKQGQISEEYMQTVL
Sequence of Thyrotropin-releasing hormone receptor (Homo sapiens) (P34981 whole entry, looked up): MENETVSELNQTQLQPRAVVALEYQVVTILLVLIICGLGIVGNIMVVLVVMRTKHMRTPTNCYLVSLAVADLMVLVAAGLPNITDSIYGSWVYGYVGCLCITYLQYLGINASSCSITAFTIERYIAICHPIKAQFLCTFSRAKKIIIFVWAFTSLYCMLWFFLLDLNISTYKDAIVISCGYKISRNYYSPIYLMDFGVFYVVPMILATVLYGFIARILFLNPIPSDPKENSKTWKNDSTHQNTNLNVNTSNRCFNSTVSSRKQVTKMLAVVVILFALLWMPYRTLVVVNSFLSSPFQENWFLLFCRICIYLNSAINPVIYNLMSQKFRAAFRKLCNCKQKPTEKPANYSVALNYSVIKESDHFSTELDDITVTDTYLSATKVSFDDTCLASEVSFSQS
Sequence of Progesterone receptor (Homo sapiens) (P06401 whole entry, looked up): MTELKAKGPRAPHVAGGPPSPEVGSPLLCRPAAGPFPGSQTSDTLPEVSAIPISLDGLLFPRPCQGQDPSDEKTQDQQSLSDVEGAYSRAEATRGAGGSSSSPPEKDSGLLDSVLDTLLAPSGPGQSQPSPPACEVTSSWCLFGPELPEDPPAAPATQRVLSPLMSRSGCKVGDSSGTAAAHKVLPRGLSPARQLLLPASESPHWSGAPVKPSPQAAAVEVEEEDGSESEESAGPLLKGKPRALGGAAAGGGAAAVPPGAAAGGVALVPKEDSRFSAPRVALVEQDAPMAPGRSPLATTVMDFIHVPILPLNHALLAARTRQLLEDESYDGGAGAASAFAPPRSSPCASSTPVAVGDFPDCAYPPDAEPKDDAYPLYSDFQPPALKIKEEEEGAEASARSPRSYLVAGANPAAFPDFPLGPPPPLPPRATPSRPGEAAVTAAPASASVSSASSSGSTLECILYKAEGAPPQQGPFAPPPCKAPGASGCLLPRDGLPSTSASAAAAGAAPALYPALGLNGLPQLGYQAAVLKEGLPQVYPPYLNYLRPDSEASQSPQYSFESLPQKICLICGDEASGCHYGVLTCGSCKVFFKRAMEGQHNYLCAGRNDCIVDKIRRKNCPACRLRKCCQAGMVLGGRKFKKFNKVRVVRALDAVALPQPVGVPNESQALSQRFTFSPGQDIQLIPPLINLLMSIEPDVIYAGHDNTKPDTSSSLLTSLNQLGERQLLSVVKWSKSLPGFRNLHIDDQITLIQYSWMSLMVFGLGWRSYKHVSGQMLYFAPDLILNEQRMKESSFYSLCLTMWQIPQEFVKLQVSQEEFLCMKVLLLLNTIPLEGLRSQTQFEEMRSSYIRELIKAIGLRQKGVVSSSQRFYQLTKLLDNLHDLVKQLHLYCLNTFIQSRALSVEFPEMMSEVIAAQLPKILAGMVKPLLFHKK
Sequence of Androgen receptor (Homo sapiens) (P10275 whole entry, looked up): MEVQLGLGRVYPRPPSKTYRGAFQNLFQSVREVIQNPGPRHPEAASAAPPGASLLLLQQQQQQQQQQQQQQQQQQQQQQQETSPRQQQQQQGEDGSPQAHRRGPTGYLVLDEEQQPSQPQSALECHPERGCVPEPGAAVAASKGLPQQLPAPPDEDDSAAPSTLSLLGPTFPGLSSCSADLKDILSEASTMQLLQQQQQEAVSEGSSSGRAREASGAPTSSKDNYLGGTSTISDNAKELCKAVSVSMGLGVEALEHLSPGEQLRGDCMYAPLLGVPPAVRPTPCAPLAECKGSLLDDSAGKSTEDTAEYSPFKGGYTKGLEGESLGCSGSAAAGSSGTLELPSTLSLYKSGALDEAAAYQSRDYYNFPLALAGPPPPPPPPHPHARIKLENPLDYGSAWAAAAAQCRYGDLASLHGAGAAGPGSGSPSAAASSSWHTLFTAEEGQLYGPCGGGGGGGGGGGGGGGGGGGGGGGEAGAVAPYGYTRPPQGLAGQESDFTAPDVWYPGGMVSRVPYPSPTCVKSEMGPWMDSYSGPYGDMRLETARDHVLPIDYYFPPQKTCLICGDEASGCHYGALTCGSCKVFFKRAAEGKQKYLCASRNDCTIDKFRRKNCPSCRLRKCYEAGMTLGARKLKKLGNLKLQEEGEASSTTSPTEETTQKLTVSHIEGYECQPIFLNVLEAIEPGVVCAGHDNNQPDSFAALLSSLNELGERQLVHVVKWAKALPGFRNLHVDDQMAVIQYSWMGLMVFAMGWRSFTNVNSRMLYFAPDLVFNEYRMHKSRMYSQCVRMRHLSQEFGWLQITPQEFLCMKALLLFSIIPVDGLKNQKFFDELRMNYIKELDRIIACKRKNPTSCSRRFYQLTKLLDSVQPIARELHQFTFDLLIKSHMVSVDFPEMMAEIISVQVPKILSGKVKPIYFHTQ

Turning to `Cc1ccc(Cl)cc1N`, the Potency entry in [1], in assay [2], in assay [3], in assay [4], in [5] and in assay [6] was “inactive” in each case. The Potency entry in assay [7], in assay [8], in assay [9], in assay [10], in [11] and in assay [12] was “inactive” throughout. In [13], the Potency result is “inactive”.
Regarding `CCN(Cc1cccc(S(=O)(=O)O)c1)c1ccc(C(=C2C=CC(=[N+](CC)Cc3cccc(S(=O)(=O)O)c3)C=C2)c2ccccc2S(=O)(=O)[O-])cc1`, the Potency entry in assay [1], in assay [3], in assay [4], in assay [14], in assay [9] and in [15] was “inactive” throughout. Besides, the Potency result in assay [13] is “inactive”. For the same compound, the Potency in [2] is 3.08 µM (active); in assay [5], 17.3 µM (active); in assay [8] it was 17.3 µM (active); in [11], 13.7 µM (active). Besides, in [16], the compound was classed as inactive.
`C/C(C=O)=C\c1ccccc1`: the Potency entry in [1], in assay [2], in [3], in assay [4], in [5] and in assay [17] was “inactive” in each case. The Potency result in assay [14], in assay [7], in [18], in [8], in assay [9] and in assay [15] was “inactive” throughout. In addition, the Potency entry in assay [10] and in [13] was “inactive” each time. For the same compound, the result in [19] and in assay [16] was inactive.
On to `CCCCCCCCCCCCCCCCCC(=O)OCC(CC)CCCC` (configuration not stated), for which the Potency entry in assay [1], in [2], in assay [3], in [4], in assay [6] and in assay [17] was “inactive” throughout. Moreover, the Potency result in assay [7], in assay [8], in [9], in assay [15], in assay [10] and in assay [12] was “inactive” in each case. For the same compound, in assay [13], the Potency result is “inactive”. Further, in assay [19], the compound was called inactive.
On to `Cc1ccc(S(=O)(=O)NC(=O)NC2CCCCC2)cc1`, for which the Potency result in [1], in assay [2], in [3], in assay [4], in assay [6] and in assay [17] was “inactive” in each case. In addition, the Potency result in assay [7], in [18], in assay [8], in assay [9], in assay [15] and in [11] was “inactive” each time. In addition, the Potency entry in [12] and in assay [13] was “inactive” throughout. Besides, the call in assay [19] and in [16] was inactive.
`COC(=O)CC(C(C)=O)C(=O)OC` (configuration not stated): the Potency result in [1], in assay [2], in [3], in assay [4], in assay [5] and in assay [20] was “inactive” each time. For the same compound, the Potency entry in assay [17], in assay [7], in assay [18], in [8], in assay [9] and in [15] was “inactive” throughout. The Potency entry in assay [10], in [11], in assay [12] and in assay [13] was “inactive” throughout. Besides, the compound was classed as inactive in assay [19] and in assay [16].
On to `COc1ccc(-c2cc(C(F)F)nn2-c2ccc(S(N)(=O)=O)cc2)cc1F`, for which the Potency result in assay [1], in assay [3], in [4], in assay [5], in assay [6] and in assay [17] was “inactive” throughout. Also, the Potency entry in assay [14], in [8], in [9], in assay [11] and in assay [12] was “inactive” in each case. Also, the compound was classed as inactive in assay [19] and in assay [16].
